Screening data (PubChem BioAssay)
DT40 TDP1 CPT = growth inhibition of DT40 Tdp1-/-;hTDP1 cells with camptothecin (screen for TDP1 inhibitors). chicken DT40 Tdp1-/-;hTDP1 cells + 20 nM CPT, ATP luminescence, 48 h. AID 686979. Potency, µM (top dose mostly 46.2 µM), for the others: at the top dose activity change, negative = growth inhibition, usual class: inhibitors. 420,000 compounds, 12% hits; note: potency is the fitted concentration of half-maximal effect; % is set by controls: 0 for no effect and ±100 for the full control effect; nearly all actives have a fitted effect of over 55% in size
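Cell growth measured by CellTiter-Glo luminescence after a minimum 48 h, 37 C compound exposure with 20 nM CPT in Tdp1-knockout DT40 cells stably expressing hTDP1, seeded 400/well; qHTS titration format.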
ClpP mod = qHTS Assay for Activators of ClpP; ATP-dependent Clp protease proteolytic subunit (Bacillus subtilis (strain 168)), P80244; purified B. subtilis ClpP, FRET peptide cleavage, 20 min; Potency, µM (titrated, usually from 57.5 µM), for the others: at the top dose activity change, negative = active; 340,000 compounds, 1.9% hits; AID 651965, 2013; active = well fitted falling curve with a large enough effect; inconclusive = small, poorly fitted or top-dose-only effect; inactive = no such curve, though single readings can be large or run the other way; note: potency is the fitted concentration of half-maximal effect; the source files actives as falling curves though it sought activators and does not explain the sign; nearly all actives have a fitted effect of over 65% in size
Target sequence (P80244 whole entry, looked up): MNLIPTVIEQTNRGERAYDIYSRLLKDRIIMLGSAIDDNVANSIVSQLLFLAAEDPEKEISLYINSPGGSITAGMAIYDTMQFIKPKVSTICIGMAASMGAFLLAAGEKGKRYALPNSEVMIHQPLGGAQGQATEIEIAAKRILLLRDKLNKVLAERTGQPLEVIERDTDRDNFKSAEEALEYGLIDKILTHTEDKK
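Buffer: 100 mM Tris/HCl pH8, 100 mM KCl, 0.05% low protease BSA, 2.5% glycerol, 0.01% Tween-20. ClpP 10 microg/mL final; 20 min RT; delta FRET normalized to ADEP and DMSO controls.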
IL-1B inflam inh = blocks inflammasome-driven IL-1 beta release. THP-1 LPS/ATP IL-1B secretion, AlphaLISA, 16 h; hits give low values. activity change, % at 57.5 µM. 360,000 compounds, 4.7% hits; in the data active = activity change below about -50%; inconclusive = mostly about -30% to -49%; note: % is set by controls: 0 for no effect and ±100 for the full control effect
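Secreted IL-1B measured by AlphaLISA bead assay after 16 h compound exposure of THP-1 cells; compounds (final up to 57.5 uM) added 1 h before LPS (250 ng/mL) and ATP (1.25 mM) stimulation; lower signal means less secretion.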
D3 antag = blocks the human D3 dopamine receptor | D3R cells, DiscoveRx beta-arrestin luminescence, antagonist mode; hits give low values | max response, negative = inhibition, % | 360,000 compounds, 2.5% hits | P35462; in the data active = max response below about -50%; inconclusive = no clear call, values can overlap the other calls; note: % is set by controls: 0 for no effect and ±100 for the full control effect
Target sequence (P35462 whole entry, looked up): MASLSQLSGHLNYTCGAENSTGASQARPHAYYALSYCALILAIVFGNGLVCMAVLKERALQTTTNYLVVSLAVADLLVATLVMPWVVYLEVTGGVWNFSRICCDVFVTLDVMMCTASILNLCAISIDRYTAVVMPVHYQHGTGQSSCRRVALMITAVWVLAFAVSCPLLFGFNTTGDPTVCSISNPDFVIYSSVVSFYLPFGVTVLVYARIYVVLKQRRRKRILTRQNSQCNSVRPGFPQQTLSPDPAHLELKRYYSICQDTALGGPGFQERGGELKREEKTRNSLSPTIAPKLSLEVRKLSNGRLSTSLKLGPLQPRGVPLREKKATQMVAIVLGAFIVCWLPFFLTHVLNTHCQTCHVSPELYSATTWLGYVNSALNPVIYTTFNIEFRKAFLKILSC
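Cells plated overnight at 1500 cells/well, then exposed to library compounds with dopamine controls for 90 minutes at 37 degrees C. DiscoveRx reagent added for 30–60 minutes at room temperature; luminescence read, quantitative HTS format.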
D3 ag = agonists of human D3 dopamine receptor; D3R DiscoveRx beta-arrestin cells, luminescence, 90 min; 410,000 compounds, 0.58% hits; AID 652048; max activation, %; in the data active = max activation above about 30%; note: 0% is about no effect
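Cells at 1500/well, incubated overnight, then treated with pinned compounds (dopamine as control) for 90 min at 37 degrees C. DiscoveRx reagent added for 30 - 60 minutes at room temperature; luminescence read.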
TDP1 cell noCPT = qHTS for Inhibitors of human tyrosyl-DNA phosphodiesterase 1 (TDP1): qHTS in cells in absence of CPT; AID 686978, 2013; 420,000 compounds, 15% hits; DT40 Tdp1-/- hTDP1 cells, no CPT, ATP luminescence, 48 h; Potency, µM (highest dose often 46.2 µM), for the others: at the top dose activity change, negative = growth inhibition, actives largely listed as inhibitors; note: potency is the fitted concentration of half-maximal effect; % is set by controls: 0 for no effect and ±100 for the full control effect; nearly all actives have a fitted effect of over 55% in size
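DT40 Tdp1-/-;hTDP1 cells, no CPT (DMSO vehicle only), 400 cells/well; compounds pin-transferred; ≥48 hr, 37 °C; CellTiter-Glo 30 min RT dark, luminescence read.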
* marks the source's active call; other numbers are inactive results; i = inactive; ? = inconclusive; · = no result given. Compounds with a hit are over-represented: about 21% of the library has one in this group of screens. Unless noted, calls come from the whole dose curve; as a rule, active = well fitted inhibition curve with a large enough effect; inconclusive = small, poorly fitted or top-dose-only effect; inactive = flat fitted curve, though single readings scatter.

SMILES | DT40 TDP1 CPT | ClpP mod | IL-1B inflam inh | D3 antag | D3 ag | TDP1 cell noCPT
CCc1ccc(S(=O)(=O)c2cn(C)c3cc(N4CCC(C)CC4)c(F)cc3c2=O)cc1 | 15µM* | 13% | · | · | 6 | 15µM*
c1ccc(CSc2nnc(-c3ccco3)n2Cc2ccco2)cc1 | ? | 1% | 4 | 0 | 4 | 23µM*
CCN(c1ccccc1)c1nnc(NC(=O)Nc2ccc(C)cc2)s1 | 13µM* | 0% | · | · | 3 | 16µM*
CCOC(=O)C(c1ccccc1)C(Nc1cc(C(F)(F)F)cc(C(F)(F)F)c1)c1ccccn1 (configuration not stated) | -25% | -2% | 11 | -17 | 38* | ?
COc1cc(C2NC(=O)NC(c3ccccc3)=C2C(C)=O)c(Cl)cc1OCC(=O)O (configuration not stated) | 13% | · | 21 | -5 | 5 | -12%
CNC(=O)C1CCC(Cn2c(=O)c3sccc3n(CC(=O)Nc3ccccc3)c2=O)CC1 (configuration not stated) | 1% | -1% | · | · | 2 | -23%
CCCC(=O)n1nc(-c2ccco2)nc1SCc1ccccc1 | 3.7µM* | 1% | 0 | -16 | 0 | ?
Cc1cc(N2CCN(C)CC2)nc2ccc(NC(=O)CCC(=O)NCc3ccco3)cc12 | -23% | 22µM* | -13 | -24 | -5 | -15%
O=C(NCC1CCCO1)C(Cc1ccccc1)N1C(=O)C2C3C=CC(C4CC34)C2C1=O (configuration not stated) | ? | · | -2 | -1 | -4 | ?
O=C(NCc1ccc2c(c1)OCO2)C1CC(=O)N(CCc2ccc(F)cc2)C1 (configuration not stated) | 2% | · | -2 | 4 | 3 | 2%
CC(=O)c1cccc(NC(=O)c2c(-c3c(F)cccc3Cl)noc2C)c1 | -4% | -3% | 22 | 5 | 11 | -1%
Cc1cc(C)nc(SCC(=O)N2CCOCC2)n1 | 11% | -2% | 0 | -54* | 15 | -5%
CCc1ccccc1-n1nnc(-c2ccccc2)n1 | -1% | 1% | 0 | -1 | 1 | 1%
CC(C)(C)n1nnnc1C(c1cccs1)N1CCN(C/C=C/c2ccccc2)CC1 (configuration not stated) | ? | -3% | -10 | -122* | -12 | ?
Cc1ccc(-n2ncc3c2CC(C)(C)CC3NC(=O)c2ccncc2)cc1 (configuration not stated) | -20% | -2% | i | -3 | -2 | ?
COc1ccc(-c2nc3cc(C)ccc3cc2CN(C(=O)c2cc(C)nn2C)C2CC2)cc1OC | ? | · | · | · | · | 21µM*
COCCNC(=O)c1ccc2c3n(nc2c1)-c1ccc(Cl)cc1CO3 | ? | ? | -9 | -4 | -22 | 21µM*
Cc1ccc(NC(=O)NCC2CCN(Cc3cccc(Cl)c3)CC2)cc1Cl | ? | -3% | -100* | -51* | -24 | 16µM*
COc1ccccc1CNC(=O)CSc1ccc(C(=O)Nc2ccccc2OC)cc1[N+](=O)[O-] | 9.2µM* | 1% | 4 | 9 | -2 | 9.2µM*
Cc1nn(C)c(C)c1CCC(=O)N1CCCC(C(=O)c2cccc(OC(C)C)c2)C1 (configuration not stated) | 18µM* | -3% | 1 | 26 | 6 | ?
COC(CNC(=O)c1cccnc1)OC | 13% | -1% | 0 | 22 | 3 | -1%
CCOc1ccc(N(C)S(=O)(=O)c2ccc(-c3ccc(=O)[nH]n3)s2)cc1 | -21% | -3% | 11 | 2 | 1 | 10%
COc1ccc(OCC(=O)OCC(=O)NCC2CCCCC2)cc1 | -10% | -3% | 27 | -13 | 19 | 2%
CCOC(=O)c1ccc(NC(=O)C2Cc3ccccc3CN2S(=O)(=O)c2ccc(Cl)cc2)cc1 (configuration not stated) | ? | -2% | · | · | -5 | 16µM*
CC(C)Oc1ccc(C(=O)Nc2nc3c(s2)CC(C(C)(C)C)CC3)cc1 (configuration not stated) | 16µM* | ? | · | · | -1 | 13µM*
SMILES | DT40 TDP1 CPT | ClpP mod | IL-1B inflam inh | D3 antag | D3 ag | TDP1 cell noCPT
CCOC(=O)C1(CCc2ccccc2)CCN(C(=O)c2cc(C)nc(C)n2)CC1 | 0% | · | 34 | -3 | 7 | ?
CCC(Cc1ccccc1)NC(=O)c1oc(=O)c2ccccc2c1-c1ccccc1 (configuration not stated) | ? | -2% | · | · | 2 | ?
c1ccc2c(C3=NNC(=NC4CC4)SC3)c[nH]c2c1 | ? | -5% | -96* | -9 | 2 | ?
Cc1ccc(N(CC(=O)N2CCN(c3ccc(F)cc3)CC2)S(=O)(=O)c2c(C)noc2C)cc1 | 15µM* | -1% | -16 | 5 | -6 | ?
O=C(NCc1ccccn1)c1ccc(Cn2c(=S)[nH]c3ccccc3c2=O)cc1 | -26% | 0% | 20 | 20 | 6 | ?
CNc1nc(N)nc(-c2cc(Cl)ccc2OC)n1 | -7% | -21% | -5 | ? | 20 | -2%
N#CC(=C(O)COC(=O)Cc1c[nH]c2ccccc12)c1nc2ccccc2[nH]1 | 2% | · | 40 | -9 | -16 | ?
COc1ccccc1CNC(=O)COC(=O)/C=C/c1ccc2c(c1)OCO2 | -17% | -18% | -1 | 20 | -1 | -12%
CNc1nc(-c2ccc3c(c2)CCN3C(=O)c2cccc(F)c2)cs1 | 23µM* | 0% | ? | 14 | 4 | 21µM*
COc1ccc(C(=S)N2CCN(c3cccc(Cl)c3)CC2)c(OC)c1 | 2.6µM* | · | 50 | -18 | -25 | 4.1µM*
CC(C)NC(=O)c1ccccc1N(Cc1ccccc1)S(C)(=O)=O | -16% | 2% | -13 | 8 | 6 | -13%
CC(C)(C)c1ccc(OCc2ccc(C(=O)N/N=C/c3ccc([N+](=O)[O-])cc3)o2)cc1 | 18µM* | 0% | -18 | 32 | 1 | 21µM*
Cc1ccc(S(=O)(=O)N2CCCC2=O)c(C)c1N(C)S(C)(=O)=O | -7% | -2% | 13 | 3 | 7 | 17%
Cn1cc(C(=O)NCCc2ccccc2)c(=O)c2cc(S(=O)(=O)N3CCCCC3)ccc21 | 19% | -1% | · | · | 4 | -18%
COc1cc(/C=N/NC(=O)c2cccnc2)ccc1OS(=O)(=O)c1cc(C)ccc1C | ? | · | -76* | 62 | 8 | 23µM*
Cc1noc(C)c1-c1cncnc1NC1CC1 | -1% | · | · | · | · | -6%
Cc1ccc(CC(=O)Nc2cccc(C(=O)Nc3c(C)n(C)n(-c4ccccc4)c3=O)c2)cc1C | ? | -1% | 23 | -5 | 0 | ?
c1cc(CN2CCCCC2)cc(OCCCNc2nc3ccccc3s2)c1 | 18µM* | 1% | -8 | -75* | -80 | 12µM*
